Source: PubChem BioAssay AID1469 (National Center for Advancing Translational Sciences (NCATS), 2008)
The whole screen tested about 280,000 compounds, of which about 180 (0.064%) were called active. Calls follow the shape of the dose curve; as a rule, active = well fitted inhibition curve with a large enough effect; inconclusive = small, poorly fitted or top-dose-only effect, or effect the other way; inactive = flat fitted curve, though single readings scatter. Many of the other results were omitted from the sample, so actives are more common in it than they were.

Target: Thyroid hormone receptor beta (Homo sapiens) (UniProt P10828)
Assay: qHTS for Inhibitors of the Interaction of Thyroid Hormone Receptor and Steroid Receptor Coregulator 2;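 also: plate controls were bound peptide for no effect and peptide without receptor for full effect; nearly all actives have a fitted effect of over 50% in size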
Conditions: TRbeta-SRC2 peptide binding, fluorescence polarization, receptor liganded with 1 µM T3; series mostly up to 106 µM; activity change, negative = inhibition: at the top concentration
Summary of the method: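 Assay buffer: 20 mM Tris-HCl, 100 mM NaCl, 10% glycerol, 1 mM EDTA, 0.01% NP-40, 1 mM DTT, 1 uM T3, 5% DMSO; TRb LBD 0.6 uM, Texas Red SRC2 20 nM; FP after 5 hr.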

Sequence of Thyroid hormone receptor beta (Homo sapiens) (P10828 whole entry, looked up): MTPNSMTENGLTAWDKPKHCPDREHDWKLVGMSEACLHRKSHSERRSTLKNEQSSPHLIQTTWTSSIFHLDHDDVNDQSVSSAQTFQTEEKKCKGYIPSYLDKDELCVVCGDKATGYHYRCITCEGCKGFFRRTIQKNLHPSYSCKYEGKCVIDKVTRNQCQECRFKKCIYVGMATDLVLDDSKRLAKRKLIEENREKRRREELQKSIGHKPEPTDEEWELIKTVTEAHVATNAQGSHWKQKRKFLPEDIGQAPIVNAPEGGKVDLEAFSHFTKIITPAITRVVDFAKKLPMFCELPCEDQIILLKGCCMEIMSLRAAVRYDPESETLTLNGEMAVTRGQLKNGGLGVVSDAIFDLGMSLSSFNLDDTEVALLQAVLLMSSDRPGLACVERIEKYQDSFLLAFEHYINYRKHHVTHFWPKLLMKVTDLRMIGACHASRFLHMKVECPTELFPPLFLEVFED

Activity change, negative = inhibition, inactive:
Cc1ccc(CN2CCc3nc(N4CCN(C)CC4)ncc3C2)cc1 -3.16%
COc1ccc(-c2noc(CSc3nc(C)cc(=O)[nH]3)n2)cc1OC -6.31%
CCC(C(=O)Nc1cc(OC)ccc1OC)n1c(=O)c(C(F)(F)F)nc2ccccc21 (stereo not drawn) -2.12%
CCOc1cc(C2C(C(=O)OC)=C(C)NC3=C2C(=O)c2ccccc23)ccc1O (stereo not drawn) 11%
CCc1cccc(NC(=O)CN(C)S(=O)(=O)c2ccc3[nH]c4c(c3c2)CCCC4)c1 -2.3%
Cn1nc(-c2ccccc2)c(-c2ccccc2)c(C(=O)Nc2ccc(S(N)(=O)=O)cc2)c1=O -7.69%
O=C(Nc1nc2c(s1)CCCC2)c1ccccc1F -5.58%
CCOC(=O)c1oc2ccc(S(=O)(=O)n3nc(-c4ccccc4OC)cc3N)cc2c1C -12.1%
CCCn1c2ccccc2c2cnn(CC(=O)NCC3CCN(Cc4ccc(C)cc4)CC3)c(=O)c21 0.484%
OCCC(F)(F)C(F)(F)C(F)(F)C(F)(F)C(F)(F)C(F)(F)C(F)(F)C(F)(F)F 1.78% [at 201 µM]
COc1ccc(-c2cn3c(n2)sc2cc(C(=O)Nc4ccccc4F)ccc23)cc1 0.784%
CC(C)CCCCCOC(=O)CS 3.95% [at 201 µM]
CCN(CC)c1ccc(NC(=O)CN2C(=O)c3cccnc3Oc3ccc(Cl)cc32)c(C)c1 0.578%
CC1Cc2cc(S(=O)(=O)CCC(=O)NCc3ccc(Cl)cc3)ccc2N1C(=O)C1CC1 (stereo not drawn) 0.303%
Cc1cccc(OCCSc2nc3ccccc3n2CC(=O)N2CCCCC2)c1C -1.35%
CCN(CC)c1ccc(NC(=O)CN2CCN(CC(=O)Nc3ccc(Cl)cc3)CC2)cc1 0.686%
Cc1c(C)n(Cc2ccc(Cl)cc2)c2ccc(C(=O)NCCc3ccc(S(N)(=O)=O)cc3)cc12 -3.01%
COc1ccc(-c2nc(C)c(CCNC(=O)c3ccc(C(F)(F)F)cc3)s2)cc1OC 0.0329%
Cc1ccc(C2c3[nH]c4ccccc4c3CCN2C(=O)c2cccc(C)c2)cc1 (stereo not drawn) 7.69%
CC(C)c1ccc(OCC(=O)N(Cc2ccc(N(C)C)cc2)C2CCS(=O)(=O)C2)cc1 (stereo not drawn) 1.18%
Cc1ccccc1CNC(=O)CCCn1nc(C)c2sc3ccccc3c2c1=O -0.387%
O=C(CSc1nc2nccnc2c(=O)n1CCc1c[nH]c2ccccc12)Nc1ccccc1F -1.34%
COc1ccccc1-c1noc(CSc2nnc(-c3ccccc3)n2-c2ccc(C)c(C)c2)n1 10.2%
CCN1CCN(c2ncc3c(n2)CC(c2ccccc2O)CC3=O)CC1 (stereo not drawn) 4.08%
COC(=O)c1ccc(NC(=O)CSc2n[nH]c(-c3ccccc3)n2)cc1 1.11%
CCOC(=O)c1ccc(NC(=O)c2c(NCc3cccs3)sc3c2CCCC3)cc1 2.18%
CCN(CC)c1ccc(NS(=O)(=O)c2cc(-c3cc(C)no3)ccc2C)c(C)c1 7.58%
COc1ccc(CCNC(=O)c2nn(C)c3c2CSc2ccccc2-3)cc1OC -1.01%
CCN(Cc1ccccc1)C(=O)c1cn(-c2cccc(OC)c2)c(=O)c2ccccc12 0.692%
O=C(/C=C/c1ccccc1[N+](=O)[O-])OC1CCCCC1=O (stereo not drawn) 0.395%
Clc1nc(Cl)c(Cl)c(Cl)c1Cl 2.91% [at 201 µM]
O=C(C1CCCN(S(=O)(=O)c2cccc3nonc23)C1)N1CCN(c2ccccc2F)CC1 (stereo not drawn) -9.58%
Cc1ccc(C)c(Nc2nnc(-c3ccc(C)c(S(=O)(=O)N4CCCCC4)c3)c3ccccc23)c1 -0.116%
O=C(NCCCN1CCN(c2cccc(Cl)c2)CC1)c1nnc(Cc2ccc(F)cc2Cl)o1 5.2%
COc1ccc(CCNC(=O)c2ccc(CSCc3ccc(C)cc3)o2)cc1OC -6.17%
O=C(CSc1nccn1-c1ccc(F)cc1)Nc1cccc2ccccc12 -1.67%
CCOC(=O)c1c(C)oc2nc(C)nc(N3CCN(c4ccc(OC)cc4)CC3)c12 4.33%
COc1cccc(CNC(=O)CCC(=O)N2CC3CCCN3c3ccccc32)c1 (stereo not drawn) 3.45%
CSc1ccc(C2C(C(=O)Nc3ccccc3)=C(C)Nc3nc4ccccc4n32)cc1 (stereo not drawn) -8.79%
Oc1ccc(-c2nc3ccc(Cl)cn3c2Nc2ccc3c(c2)OCO3)cc1 -5.33%
COc1ccc2cc(CNc3ccc(OC)c(OC)c3)c(=O)n(CC(=O)Nc3ccccc3F)c2c1 -2.35%
O=C(c1cnn(-c2ccc(F)cc2)c1-n1cccc1)N1CCN(c2ccc(F)cc2)CC1 -0.53%
CCOc1cccc(NC(=O)CSc2ncc(-c3ccc(Cl)cc3)[nH]2)c1 8.96%
